# Laboratory results reported in PubChem BioAssay.
# Calls of active or inactive are those of the source.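 How the source made its calls, unless noted: active means visually confirmed hit in the image check and inhibition above 20%; inconclusive means visually confirmed hit but inhibition not above 20%; inactive means no visual hit in the image check.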
# Assays:
# [1] = inhibitors of TNFa-induced NFkB p65 translocation, primary screen, imaging, HUVEC, MLSMR starter and 10KST1 sets (AID 438;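 active means inhibition above 20% together with a positive visual image hit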;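 further: compound added about 3h40 before a 20 min TNFalpha stimulation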;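 on inhibition: signal is the nuclear over cytoplasmic p65 intensity ratio per well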); conditions: HUVEC TNFa-induced p65 nuclear translocation; cell count: measured here: nuclei count (cytotoxicity indicator), at 2.08 µM; inhibition: at 2 µM, stronger effect = higher value, 0% TNFa-plus-vehicle, 100% no-TNFa wells
# [2] = reduction of polyQ htt aggregates in cells – imaging, exon1htt(103Q)mCFP cells, high-content imaging, primary screen (AID 483;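 active means visual image review flags a hit and inhibition of aggregation exceeds 20%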;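 further: compound exposure lasted 3 days before fixation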;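 on nuclei count: percent of the per-plate median nuclei count of sample wells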); conditions: exon1htt(103Q)mCFP cell line, aggregate imaging, at 2 µM; inhibition of aggregation: stronger effect = higher value; nuclei count: measured here: cell count, toxicity
# [3] = endothelial E-selectin expression blockers – imaging, HUVEC, immunofluorescence, MLSMR starter and 10KST1 sets, primary screen (AID 487); conditions: HUVEC TNFalpha-induced E-selectin immunofluorescence imaging, at 2 µM; inhibition: stronger effect = higher value; nuclei count: measured here: cell number, toxicity;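 on inhibition: signal is fraction of cell area covered by stained E-selectin grains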;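 on nuclei count: 100% = median nuclei count of all wells on the same plate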
# [4] = molecular target: Voltage-gated potassium channel subunit beta-2 (Rattus norvegicus) (UniProt P62483); test: inhibitors of rat Kvbeta2 reductase activity – biochemical, NADPH fluorescence, primary screen (AID 622;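 active means fluorescence slope higher than the sample average by over 3 SD, cut at about -0.22 in these data, passing the limit was not always enough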;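 further: slope of raw intensity against log time taken from 70 to 1610 s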); conditions: recombinant KvBeta, 4-cyanobenzaldehyde reduction, at 10 µM, stronger effect = higher value
# Sequence of Voltage-gated potassium channel subunit beta-2 (Rattus norvegicus) (P62483 whole entry, looked up): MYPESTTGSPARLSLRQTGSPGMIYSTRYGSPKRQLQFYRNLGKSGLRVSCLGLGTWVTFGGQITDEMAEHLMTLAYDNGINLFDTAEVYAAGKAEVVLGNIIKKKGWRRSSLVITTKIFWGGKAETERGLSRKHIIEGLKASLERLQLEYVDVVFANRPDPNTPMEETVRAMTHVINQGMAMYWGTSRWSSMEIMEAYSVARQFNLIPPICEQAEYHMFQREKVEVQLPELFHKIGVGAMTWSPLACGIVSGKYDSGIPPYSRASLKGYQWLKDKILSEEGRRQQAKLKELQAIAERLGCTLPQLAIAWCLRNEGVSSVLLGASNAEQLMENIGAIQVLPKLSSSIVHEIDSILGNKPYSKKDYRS
# [5] = molecular target: Voltage-gated potassium channel subunit beta-2 (Rattus norvegicus) (UniProt P62483); test: enhancers of rat Kvbeta2 NADPH turnover – biochemical, NADPH fluorescence, primary screen (AID 623;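 active means NADPH fluorescence slope more negative than the mean of all samples by about 3 SD, 99.7% confidence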;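 further: fluorescence intensity change per second fitted from 20 to 320 s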); conditions: Recombinant KvBeta, NADPH fluorescence decrease slope, 10 min; at 10 µM; stronger effect = lower value
# [6] = molecular target: Alpha-2C adrenergic receptor (Homo sapiens) (UniProt P18825); test: compounds altering alpha2C-coupled GIRK flux – cell-based, HEK293 alpha2C/GIRK1/2, thallium flux, primary screen (AID 624;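 active means fluorescence slope after compound addition differing from the mean of all screened samples at 99.7% confidence, in either direction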;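 further: slope of fluorescence ratio to pre-addition baseline per second over 15 to 24 s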); conditions: thallium flux BTC fluorescence, at 10 µM, actives lie on both sides
# Sequence of Alpha-2C adrenergic receptor (Homo sapiens) (P18825 whole entry, looked up): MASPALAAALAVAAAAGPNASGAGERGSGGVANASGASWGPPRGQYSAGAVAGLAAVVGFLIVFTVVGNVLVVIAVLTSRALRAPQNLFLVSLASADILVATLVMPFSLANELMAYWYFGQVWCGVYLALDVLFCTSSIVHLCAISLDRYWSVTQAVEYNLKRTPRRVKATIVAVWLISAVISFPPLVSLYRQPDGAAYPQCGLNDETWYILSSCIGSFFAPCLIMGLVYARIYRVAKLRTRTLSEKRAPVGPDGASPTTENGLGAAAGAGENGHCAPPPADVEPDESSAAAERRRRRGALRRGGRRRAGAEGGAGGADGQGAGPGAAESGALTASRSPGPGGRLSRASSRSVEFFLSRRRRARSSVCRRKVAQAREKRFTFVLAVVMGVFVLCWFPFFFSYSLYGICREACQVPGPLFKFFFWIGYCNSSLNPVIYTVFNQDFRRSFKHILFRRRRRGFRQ
# [7] = blockers of RIG-like receptor reporter activation – cell-based, Sendai virus stimulus, luciferase, 10K MLSCN set, TLR/RLR signaling modifier project, primary screen (AID 602276;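 active means inhibition at or above 50% at 10 µM; inactive means inhibition below 50%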;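 further: firefly luciferase from ISG56 promoter only with Renilla not read in this screen; 0% = Sendai virus plus DMSO and 100% = medium plus DMSO without virus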); conditions: HEK293 RL24 IRF3 luciferase reporter, at 10 µM, stronger effect = higher value
# [8] = TLR3 IRF3 reporter activation blockers – cell-based, poly I:C stimulus, luciferase, 10K MLSCN set, primary screen (AID 602277;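 active means inhibition of the reporter signal at or above 50%; inactive means inhibition below 50%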); conditions: HEK293-TLR3 RL24 IRF3 luciferase reporter, at 10 µM, stronger effect = higher value
SMILES,cell count [1],inhibition [1],inhibition of aggregation [2],nuclei count [2],inhibition [3],nuclei count [3],fluorescence slope [4],NADPH fluorescence slope [5],slope [6],inhibition [7],inhibition [8]
CCOC(=O)N1CCN(Cc2nc3c(c(=O)n(C)c(=O)n3C)n2Cc2ccc(F)cc2)CC1,697,0.3% (inactive),-1.6% (inactive),91.7%,-23.4% (inactive),123%,-0.557 (inactive),-3.3e-05 (inactive),0.00745 (inactive),16.7% (inactive),39.9% (inactive)
COc1ccccc1N1CCN(S(=O)(=O)CC23CCC(CC2=O)C3(C)C)CC1 (stereo not drawn),522,-8.1% (inactive),20.7% (inactive),103%,-64.4% (inactive),157%,-0.452 (inactive),-3.6e-05 (inactive),0.00394 (inactive),9.34% (inactive),25.6% (inactive)
CC(C)=CCC(C)(C)C1OCCN1C(=O)c1ccccc1 (stereo not drawn),450,1.5% (inactive),1.2% (inactive),116%,10.2% (inactive),106%,-0.444 (inactive),2e-05 (inactive),0.00511 (inactive),8.82% (inactive),12.9% (inactive)
CC(C)c1nc(N2CCN(C(=O)c3ccco3)CC2)c2c3c(sc2n1)CCCC3,748,-9.7% (inactive),-12.3% (inactive),94.5%,-7.6% (inactive),103%,-0.486 (inactive),5.1e-05 (inactive),0.00628 (inactive),15.9% (inactive),-5.95% (inactive)
CCOC(=O)N1CCC(N2C(=O)c3ccccc3C2Nc2ccccc2C)CC1 (stereo not drawn),568,5.8% (inactive),-4% (inactive),98.2%,-22.5% (inactive),106%,-0.531 (inactive),-3.2e-05 (inactive),0.00624 (inactive),3.88% (inactive),36.9% (inactive)
O=C1CCC(c2ccccc2)N1C(=O)c1cccnc1 (stereo not drawn),565,-17.3% (inactive),-4.3% (inactive),98%,-57.8% (inactive),111%,-0.512 (inactive),-6.9e-05 (inactive),0.00593 (inactive),-4.49% (inactive),9.24% (inactive)
Cc1nc(N2CCN(c3ncccn3)CC2)c2oc3ccccc3c2n1,583,-8.7% (inactive),0.3% (inactive),106%,-56.1% (inactive),104%,-0.432 (inactive),-1.4e-05 (inactive),0.00731 (inactive),-3.03% (inactive),-57.2% (inactive)
COc1ccc(-n2c(Cc3cccn3C)nnc2SCC(=O)Nc2cccc(Cl)c2)cc1,583,36.1% (active),22.4% (inactive),85.2%,1.8% (inactive),116%,-0.609 (inactive),1.6e-05 (inactive),0.00706 (inactive),-2.83% (inactive),19.5% (inactive)
COc1ccc(CCNC(=O)CC2COc3ccccc3O2)cc1OC (stereo not drawn),611,-7.2% (inactive),25% (inactive),115%,-28.9% (inactive),115%,-0.619 (inactive),2.1e-05 (inactive),0.00334 (inactive),19.4% (inactive),20.3% (inactive)
COCc1nnc(NC(=O)c2ccc(NC(C)=O)cc2)s1,684,-12.6% (inactive),-4.2% (inactive),95.9%,-22% (inactive),93.1%,-0.527 (inactive),-3.7e-06 (inactive),0.00454 (inactive),-5.57% (inactive),-14.7% (inactive)
COc1ccc(N(CC(=O)Nc2ccc3c(c2)OCCO3)S(=O)(=O)c2cccnc2)cc1,515,-3.3% (inactive),13.1% (inactive),117%,-36.8% (inactive),122%,-0.608 (inactive),-7e-05 (inactive),0.00783 (inactive),-5.76% (inactive),17.1% (inactive)
CCOc1ccccc1C1CC(c2ccc(Br)cc2)Nc2nc(N)nn21 (stereo not drawn),593,6.9% (inactive),19.2% (inactive),94.5%,-14.1% (inactive),107%,-0.512 (inactive),-4.3e-05 (inactive),0.0067 (inactive),18.7% (inactive),33.7% (inactive)
CCN(CC(=O)NCc1cccs1)C(=O)c1cc(S(=O)(=O)N2CCOCC2)ccc1C,591,-9.6% (inactive),-22.2% (inactive),107%,-82.2% (inactive),136%,-0.466 (inactive),-3.7e-05 (inactive),0.00388 (inactive),1.74% (inactive),27.8% (inactive)
COc1ccc(-c2nc(SC)n(S(=O)(=O)c3ccccc3)n2)cc1,683,-1.9% (inactive),7.6% (inactive),99.4%,-122% (inactive),109%,-0.476 (inactive),9.5e-05 (inactive),0.00851 (inactive),-26% (inactive),-119% (inactive)
CCOC(=O)c1cc2ccc(OC)c(OC)c2c(=O)s1,452,4.9% (inactive),-3.4% (inactive),102%,36.3% (inactive),108%,-0.396 (inactive),-2.4e-05 (inactive),0.00363 (inactive),-11.9% (inactive),-12.5% (inactive)
COCc1nnc(NS(=O)(=O)c2ccc(Br)cc2)s1,757,-12.1% (inactive),13.5% (inactive),102%,30.4% (inactive),90.2%,-0.362 (inactive),4.4e-05 (inactive),0.00659 (inactive),18.1% (inactive),19.6% (inactive)
CCc1ccc(NC(=O)CS(=O)CC(=O)NC(C)CCc2ccco2)cc1 (stereo not drawn),388,0.6% (inactive),18.9% (inactive),94.8%,-203% (inactive),116%,-0.484 (inactive),-1.8e-05 (inactive),0.00694 (inactive),5.19% (inactive),13.9% (inactive)
COc1ccccc1N(C)S(=O)(=O)c1ccc(C(=O)NC2=NCCS2)cc1,458,10.9% (inactive),9.8% (inactive),95.4%,-38% (inactive),110%,-0.598 (inactive),-2.8e-05 (inactive),0.00655 (inactive),2.13% (inactive),12% (inactive)
Cc1ccc(S(=O)(=O)N2CCCC(c3nnc4n3-c3ccccc3SC4)C2)cc1 (stereo not drawn),431,3.4% (inactive),4.2% (inactive),95.7%,-34% (inactive),103%,-0.67 (inactive),-3.6e-05 (inactive),0.00342 (inactive),16.2% (inactive),19.1% (inactive)
c1nc(NCC2(N3CCOCC3)CCCCC2)c2ccsc2n1,303,17.8% (inactive),-2.2% (inactive),93%,20.6% (inactive),87.7%,-0.612 (inactive),-1e-05 (inactive),0.00518 (inactive),-0.86% (inactive),23.1% (inactive)
Cc1ccnc(NS(=O)(=O)c2ccc(NC(=O)Cc3cccs3)cc2)n1,301,6.3% (inactive),0.7% (inactive),67%,-83.5% (inactive),104%,-0.408 (inactive),6.5e-05 (inactive),0.00546 (inactive),-4.32% (inactive),-12.1% (inactive)
CC(C)(C)NC(=O)COC(=O)c1snc(C(=O)NC2CCCCC2)c1N,236,13.3% (inactive),3.3% (inactive),99.5%,-55.6% (inactive),96.2%,-0.586 (inactive),2.8e-05 (inactive),0.00501 (inactive),9.79% (inactive),-26% (inactive)
CC(=O)Nc1ccccc1OCc1nnc(-c2cccs2)o1,392,4.8% (inactive),-8.8% (inactive),92.5%,-266% (inactive),104%,-0.612 (inactive),2e-06 (inactive),0.00944 (inactive),-27% (inactive),-28.6% (inactive)
COc1cccc(OCCSc2nnc3sc4ccccc4n23)c1,548,-6.3% (inactive),0.2% (inactive),89%,-24.1% (inactive),127%,-0.463 (inactive),-0.000108 (inactive),0.00727 (inactive),-10.1% (inactive),-31.6% (inactive)
CC1=NC(Nc2nc(C)c3ccccc3n2)=NC(C)(C)C1,391,1.5% (inactive),-1.8% (inactive),94%,-13% (inactive),111%,-0.462 (inactive),6.6e-05 (inactive),0.00711 (inactive),3.86% (inactive),1.48% (inactive)
COc1ccc(S(=O)(=O)Cc2ccc(C(=O)N3CCN(Cc4ccccc4)CC3)o2)cc1,583,-4.8% (inactive),21.6% (inactive),98.6%,-37.7% (inactive),121%,-0.588 (inactive),-1.9e-05 (inactive),0.0068 (inactive),-3.69% (inactive),28.9% (inactive)
O=C(Nc1ccc(SC(F)F)cc1)c1ccc2nccnc2c1,823,-1.3% (inactive),14.5% (inactive),101%,55.1% (active),95%,-0.39 (inactive),2e-05 (inactive),0.00714 (inactive),-15% (inactive),-139% (inactive)
CCOC(=O)N1CCC(N2C(=O)c3ccccc3C2Nc2cccnc2)CC1 (stereo not drawn),592,-4.5% (inactive),-28.1% (inactive),100%,-11.7% (inactive),117%,-0.6 (inactive),4.7e-06 (inactive),0.00694 (inactive),7.61% (inactive),-4.54% (inactive)
